Measurements from PMC4102417.

tested on: murine 3T3 fibroblasts; assay: primary screen, percent viability or growth; higher = less effect of the substance
Experimental: Similarly, for measuring the cytotoxicity concentration (CC50) for 3T3 fibroblast cells, cultures were incubated with drugs for 72 hours and developed using Alamar Blue (Alamar Biosciences Inc, Sacramento, CA) as previously described.

Row | SMILES | Mammalian (3T3) cell % growth at 10 uM [%]
1 | Cc1cc2nc3c(=O)[nH]c(=O)nc-3n(C[C@H](O)[C@H](O)[C@H](O)CO)c2cc1C | 0.9
2 | CC1(C)C=CC(=O)C2(C)C1CC(=O)C1(C)C2CCC2(C)C(c3ccoc3)OC(=O)C3OC321 (centres unmarked) | 100
3 | CC(=O)OC1CC2C(C)(C)C(=O)CCC2(C)C2CCC3(C)C(c4ccoc4)OC(=O)C4OC43C12C (centres unmarked) | 81.4
4 | CC(=O)OC1CC2C(C)(C)C(O)CCC2(C)C2CCC3(C)C(c4ccoc4)OC(=O)C4OC43C12C (centres unmarked) | 76.3
5 | C=C1c2c(Cl)ccc(O)c2C(O)=C2C(=O)[C@]3(O)C(=O)/C(=C(/N)O)C(=O)[C@@H](N(C)C)[C@@H]3[C@@H](O)[C@H]12.O=C(O)c1cc(S(=O)(=O)O)ccc1O | 60.9
6 | COC1C=CC23c4cc5c(cc4CN(CC2O)C3C1)OCO5 (centres unmarked) | 36.2
7 | C[C@H]1CC[C@]2(NC1)O[C@H]1C[C@H]3[C@@H]4CC[C@H]5C[C@@H](O[C@@H]6O[C@H](CO)[C@H](O[C@@H]7O[C@H](CO)[C@@H](O)[C@H](O[C@@H]8OC[C@@H](O)[C@H](O)[C@H]8O)[C@H]7O[C@@H]7O[C@H](CO)[C@@H](O)[C@H](O)[C@H]7O)[C@H](O)[C@H]6O)CC[C@]5(C)[C@H]4CC[C@]3(C)[C@H]1[C@@H]2C | 0.1
8 | COc1cc(OC)c2c(=O)c(O)c(-c3ccc(OC)c(OC)c3)oc2c1 | 39.6
9 | COc1cc2c(cc1OC)C1C(=O)c3ccc4c(c3OC1CO2)CC(C(C)C)O4 (centres unmarked) | 19.3
10 | C=C(C)[C@@H]1CC[C@]2(CO)CC[C@]3(C)[C@H](CC[C@@H]4[C@@]5(C)CC[C@H](O)C(C)(C)[C@@H]5CC[C@]43C)[C@@H]12 | 100
11 | CCCCCCCCCCCCCC(=O)O[C@@H]1[C@@H](C)[C@@]2(O)[C@@H](C=C(CO)C[C@]3(O)C(=O)C(C)=C[C@@H]23)[C@@H]2C(C)(C)[C@]12OC(C)=O | 89.2
12 | CCOC(=O)C(CCc1ccccc1)NC1CCc2ccccc2N(CC(=O)O)C1=O.Cl (centres unmarked) | 66.8
13 | O=c1c(O)c(-c2ccc(O)c(O)c2)oc2c(O)c(O)cc(O)c12 | 54.6
14 | COC(=O)CC1C(C)(C)C(OC(C)=O)C2C(OC(C)=O)C34OC2(O)C1(C)C3CCC1(C)C4=CC(=O)OC1c1ccoc1 (centres unmarked) | 89.7
15 | CC(Cc1cccc(C(F)(F)F)c1)NCCOC(=O)c1ccccc1 (centres unmarked) | 96.6
16 | Clc1ccc(COC(Cn2ccnc2)c2ccc(Cl)cc2Cl)cc1 (centres unmarked) | 100

Row | SMILES | Mammalian (3T3) cell % growth at 10 uM [%]
17 | COc1ccc(-c2cc(=O)c3ccccc3o2)cc1OC | 86.4
18 | CCC(=O)O[C@H]1CC[C@H]2[C@@H]3CCc4cc(O)ccc4[C@H]3CC[C@]12C | 100
19 | CCN(CCCCOC(=O)c1ccc(OC)c(OC)c1)C(C)Cc1ccc(OC)cc1 (centres unmarked) | 92.3
20 | CC1(C)C(=O)C=CC2(C)C1CC(=O)C1(C)C2CCC2(C)C(c3ccoc3)OC(=O)C3OC321 (centres unmarked) | 75.8
21 | C=CC(C1=CC(=O)C(OC)=CC1=O)c1ccc(OC)cc1 (centres unmarked) | 1.2
22 | CC12C=CC(=O)C=C1CCC1C2CCC2(C)C(=O)CCC12 (centres unmarked) | 72.1
23 | CC(=O)Oc1ccc(Cl)c2cccnc12 | 0.5
24 | O=c1c(-c2cc(O)c(O)c(O)c2)coc2cc(O)c(O)c(O)c12 | 73.7
25 | COc1ccc(CCN2CCC(Nc3nc4ccccc4n3Cc3ccc(F)cc3)CC2)cc1 | 100
26 | COc1cc2c(cc1OC)C1C(=O)c3ccc4oc(C(C)C)cc4c3OC1CO2 (centres unmarked) | 39.7
27 | O=C1C=C2C(=CCOC2O)O1 (centres unmarked) | 0.5
28 | O=c1c(O)c(-c2ccccc2)oc2ccccc12 | 85.7
29 | CC(C)COCC(CN(Cc1ccccc1)c1ccccc1)N1CCCC1.Cl (centres unmarked) | 89.6
30 | CC[C@H](C)C(=O)O[C@H]1CCC=C2C=C[C@H](C)[C@H](CC[C@@H]3C[C@@H](O)CC(=O)O3)[C@H]21 | 2.9
31 | COC(=O)C1=C(C)NC(C)=C(C(=O)OC)C1c1ccccc1[N+](=O)[O-] | 1.7
32 | CCN(CC)CCOc1ccc(C(=C(Cl)c2ccccc2)c2ccccc2)cc1 | 100
